Test results from PubChem BioAssay (Tox21).
Several values for one entry are separate records, joined by “and”; a condition that tells them apart may be missing. Equal entries are not always repeated. Inconclusive results are not listed. Activity calls are given as the source filed them. Unless noted, the call rests on the fitted dose curve; in most records, active means well fitted curve in the direction sought with a large enough effect in the repeat runs; inconclusive means weak or mixed curves; inactive means no such curve, though single readings can be large; an effect the other way counts as inactive or inconclusive.

Tests used:
[1] = target: Luciferin 4-monooxygenase (Photinus pyralis) (UniProt P08659); test: qHTS assay to identify small molecule inhibitors of firefly luciferase (AID 1224835); further: nearly all actives have a fitted effect of over 25% in size; further: potency means the concentration at half of the fitted maximal effect
Method in brief: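 Quantitative HTS format; KM concentrations of both substrates. Purified P. pyralis FLuc activity quantified from luminescence images.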

[2] = qHTS assay to identify small molecule agonists of the constitutive androstane receptor (CAR) signaling pathway - cell viability counter screen (AID 1224836); further: nearly all actives have a fitted effect of over 45% in size; further: potency means the concentration at half of the fitted maximal effect
Method in brief: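 Double-stable HepG2 hepatoma cells (hCAR plus CYP2B6-2.2kb) are treated for 23 h at 37 C with test compounds in 15-point concentration series. PK11195 at 0.75 uM final is co-added. Cell viability is quantified by CellTiter-Fluor.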

[3] = qHTS assay to identify small molecule antagonists of the constitutive androstane receptor (CAR) signaling pathway - cell viability counter screen (AID 1224837); further: nearly all actives have a fitted effect of over 45% in size; further: potency means the concentration at half of the fitted maximal effect
Method in brief: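 In quantitative HTS format, compounds at 15 concentrations were applied to HepG2 cells double-transfected with hCAR and CYP2B6-2.2kb under 50 nM CITCO stimulation; live-cell protease activity was read after 23 hr via CellTiter-Fluor.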

[4] = qHTS assay to identify small molecule antagonists of the estrogen related receptor signaling pathway with the pleiotropic PPARgamma coactivator (PGC) from Tox21 10K library - cell viability counter screen (AID 1224840; active means well fitted cell-killing curve with a large enough effect in the repeat runs, not every such curve was filed as active; further: nearly all actives have a fitted effect of over 40% in size; further: potency means the concentration at half of the fitted maximal effect)
Method in brief: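 Viability counter screen, PGC/ERR cells: 17.5 h compound exposure at 37 C, CellTiter-Fluor fluorescence endpoint.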

[5] = target: Thyrotropin receptor (Homo sapiens) (UniProt P16473); test: qHTS assay to identify small molecule agonists of the thyroid stimulating hormone receptor (TSHR) signaling pathway (AID 1224843; calls by dose curve; further: nearly all actives have a fitted effect of over 45% in size; further: potency means the concentration at half of the fitted maximal effect)
Method in brief: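 Using 15 concentrations per compound in triplicate, cAMP production was monitored in TSHR-HEK293 cells after 30 min compound incubation at RT; HTRF reagents followed, with fluorescence intensity recorded after 1 h.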

[6] = qHTS assay to identify small molecule agonists of the hypoxia (HIF-1) signaling pathway - cell viability counter screen (AID 1224844; calls by dose curve; further: nearly all actives have a fitted effect of over 50% in size; further: potency means the concentration at half of the fitted maximal effect)
Method in brief: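 Same wells as the HIF-1 reporter screen; ME-180 cells carrying HRE-bla, 17 hr treatment at 37C; CellTiter-Glo luminescence read after 30 min at room temperature.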

[7] = qHTS assay to identify small molecule antagonists of the estrogen related receptor signaling pathway with the pleiotropic PPARgamma coactivator (PGC) from Tox21 10K library (AID 1224841; call rule not given here; further: actives are mostly falling curves and most rising ones were filed inactive; nearly all actives have a fitted effect of over 50% in size; further: potency means the concentration at half of the fitted maximal effect)
Method in brief: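 In the PGC/ERR line, DMSO solutions of test chemicals are pin-delivered to 2,000 cells/well six hours after dispensing. Following eighteen hours' incubation, One-Glo reagent is added and luminescence recorded.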

[8] = qHTS assay to identify small molecule agonists of the estrogen related receptor signaling pathway with the pleiotropic PPARgamma coactivator (PGC) from Tox21 10K library (AID 1224842); further: nearly all actives have a fitted effect of over 15% in size
Method in brief: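 PGC/ERR reporter cells (NTP line) were seeded 2,000 per well, rested 6 h at 37 C/5% CO2, then pin-dosed with compounds in DMSO for 18 h at 37 C; luciferase read by One-Glo luminescence after 30 min at room temperature.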

[9] = target: Nuclear receptor subfamily 1 group I member 3 (Homo sapiens) (UniProt Q14994); test: qHTS assay to identify small molecule antagonists of the constitutive androstane receptor (CAR) signaling pathway (AID 1224838); further: nearly all actives have a fitted effect of over 40% in size; further: potency means the concentration at half of the fitted maximal effect
Method in brief: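 CITCO-stimulated (50 nM final) HepG2 cells stably transfected with hCAR and CYP2B6-2.2kb luciferase were exposed to compounds at 15 concentrations for 24 h at 37 C/5% CO2. A luciferase reagent was added and luminescence recorded after 30 min.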

[10] = target: Nuclear receptor subfamily 1 group I member 3 (Homo sapiens) (UniProt Q14994); test: qHTS assay to identify small molecule agonists of the constitutive androstane receptor (CAR) signaling pathway (AID 1224839); further: nearly all actives have a fitted effect of over 15% in size; further: potency means the concentration at half of the fitted maximal effect
Method in brief: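 Readout: firefly luciferase luminescence via ONE-Glo. System: HepG2 double-stable for hCAR and CYP2B6-2.2kb. Conditions: 15-point compound titration, PK11195 at 0.75 uM final, 24 h incubation.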

Measured: Potency

Chain of Luciferin 4-monooxygenase (Photinus pyralis) (P08659 whole entry, looked up): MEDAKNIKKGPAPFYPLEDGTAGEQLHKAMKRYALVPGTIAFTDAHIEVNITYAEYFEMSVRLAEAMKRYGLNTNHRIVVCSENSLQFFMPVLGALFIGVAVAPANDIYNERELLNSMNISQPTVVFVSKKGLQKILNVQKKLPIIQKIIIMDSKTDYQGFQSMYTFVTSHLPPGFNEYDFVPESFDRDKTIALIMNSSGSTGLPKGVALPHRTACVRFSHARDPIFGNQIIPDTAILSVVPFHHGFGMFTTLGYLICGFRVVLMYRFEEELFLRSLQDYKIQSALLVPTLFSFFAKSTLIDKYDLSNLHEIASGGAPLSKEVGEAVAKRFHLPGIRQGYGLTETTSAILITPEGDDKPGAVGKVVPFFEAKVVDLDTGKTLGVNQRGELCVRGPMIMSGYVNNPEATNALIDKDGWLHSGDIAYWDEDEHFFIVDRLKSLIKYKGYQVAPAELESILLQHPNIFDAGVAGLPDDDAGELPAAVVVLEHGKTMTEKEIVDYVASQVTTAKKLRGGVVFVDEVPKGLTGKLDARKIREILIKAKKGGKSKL
Chain of Nuclear receptor subfamily 1 group I member 3 (Homo sapiens) (Q14994 whole entry, looked up): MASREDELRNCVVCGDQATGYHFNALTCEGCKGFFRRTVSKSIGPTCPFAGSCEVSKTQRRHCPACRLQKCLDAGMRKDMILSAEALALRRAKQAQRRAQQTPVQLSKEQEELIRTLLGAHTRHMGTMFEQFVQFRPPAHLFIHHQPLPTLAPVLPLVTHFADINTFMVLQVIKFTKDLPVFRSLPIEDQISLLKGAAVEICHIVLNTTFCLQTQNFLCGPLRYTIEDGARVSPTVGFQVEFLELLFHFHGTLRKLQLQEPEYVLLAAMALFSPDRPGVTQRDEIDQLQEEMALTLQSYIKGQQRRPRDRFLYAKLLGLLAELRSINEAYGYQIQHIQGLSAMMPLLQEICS
Chain of Thyrotropin receptor (Homo sapiens) (P16473 whole entry, looked up): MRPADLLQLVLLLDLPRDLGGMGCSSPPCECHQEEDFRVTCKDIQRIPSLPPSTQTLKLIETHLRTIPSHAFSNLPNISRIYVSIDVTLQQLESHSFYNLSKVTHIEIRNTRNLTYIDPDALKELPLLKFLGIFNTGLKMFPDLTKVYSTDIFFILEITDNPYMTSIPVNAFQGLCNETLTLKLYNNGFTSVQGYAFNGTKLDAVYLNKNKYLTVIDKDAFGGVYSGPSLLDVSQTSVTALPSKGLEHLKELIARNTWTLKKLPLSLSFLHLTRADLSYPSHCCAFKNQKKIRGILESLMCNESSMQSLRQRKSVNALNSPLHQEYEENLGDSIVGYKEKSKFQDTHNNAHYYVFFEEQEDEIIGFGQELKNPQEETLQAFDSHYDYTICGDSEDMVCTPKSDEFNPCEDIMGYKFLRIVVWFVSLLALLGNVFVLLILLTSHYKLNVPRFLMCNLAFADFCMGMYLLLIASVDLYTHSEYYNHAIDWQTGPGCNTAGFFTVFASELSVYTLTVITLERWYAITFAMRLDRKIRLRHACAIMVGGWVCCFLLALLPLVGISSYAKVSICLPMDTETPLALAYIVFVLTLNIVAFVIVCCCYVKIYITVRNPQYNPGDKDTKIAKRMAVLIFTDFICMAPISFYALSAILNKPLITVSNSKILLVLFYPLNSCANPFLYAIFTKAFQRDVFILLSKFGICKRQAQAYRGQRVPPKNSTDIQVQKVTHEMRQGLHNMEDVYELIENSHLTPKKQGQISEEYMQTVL

CC(=O)OCC(C)OC(C)=O (stereo not given)
inactive: [1] | [2] | [3] | [4] | [5] | [6]

C[C@@H]1C[C@H]2[C@@H]3CCC4=CC(=O)C=C[C@]4(C)[C@@]3(Cl)[C@@H](O)C[C@]2(C)[C@@]1(OC(=O)c1ccco1)C(=O)CCl
inactive: [1] | [2] | [3] | [8] | [5]
active: [7] 23.7 µM

CC(C)(C)C(=O)OCOC(=O)C1N2C(=O)CC2S(=O)(=O)C1(C)C (stereo not given)
inactive: [1] | [2] | [3] | [4] | [5]

CC(C)(C)CC(C)(C)c1ccc(OCCOCC[N+](C)(C)Cc2ccccc2)cc1
inactive: [1] | [2] | [8]
active: [4] 48.5 µM | [7] 27.3 µM and 6.68 µM | [5] 13.7 µM and 11.9 µM

Fc1ccc(C(c2ccc(F)cc2)N2CCN(C/C=C/c3ccccc3)CC2)cc1
inactive: [1] | [2] | [9] | [10] | [8] | [5]

C[C@H]1[C@H]2CC[C@H]3[C@@H]4CC=C5C[C@@H](N(C)C)CC[C@]5(C)[C@H]4CC[C@]23CN1C
inactive: [1] | [3] | [9] | [10] | [4] | [8] | [5]

CCCCN1C(=O)[C@@H]([C@H](O)C2CCCCC2)NC(=O)C12CCN(Cc1ccc(Oc3ccc(C(=O)O)cc3)cc1)CC2
inactive: [1] | [2] | [9] | [10] | [8] | [5]

O=C1Cc2cc(CCN3CCN(c4nsc5ccccc45)CC3)c(Cl)cc2N1
inactive: [1] | [2] | [9] | [10] | [8] | [5]

CCCCCCCCNC(C)C(O)c1ccc(SC(C)C)cc1 (stereo not given)
active: [2] 29.8 µM | [4] 29.8 µM | [6] 19 µM
inactive: [1] | [8]

Cc1cc(O)c2ccccc2c1O
inactive: [1] | [2] | [10] | [8] | [5]
active: [9] 16.8 µM

CCN(C(=O)N(CC)c1ccccc1)c1ccccc1
inactive: [1] | [2] | [4] | [8] | [6]
active: [5] 61.1 µM

O=S1(=O)CC(Cl)(Cl)C(Cl)(Cl)C1
inactive: [1] | [8]
active: [2] 12.2 µM | [4] 9.69 µM | [5] 4.86 µM | [6] 3.89 µM

N=C1N=C(N)c2cc3ccccc3cc21
inactive: [1] | [7]
active: [2] 24.3 µM | [5] 6.86 µM | [6] 15.5 µM

O=C(NOCC1CC1)c1ccc(F)c(F)c1Nc1ccc(I)cc1Cl
inactive: [1] | [2] | [8]
active: [7] 11.9 µM

Cc1ccc(O)c2ncccc12
inactive: [1] | [10] | [8] | [5] | [6]
active: [3] 11.9 µM | [9] 13.3 µM | [4] 23.7 µM

N/C(=N\N=C\c1ccc(Cl)cc1)N/N=C/c1ccc(Cl)cc1
active: [1] 9.77 µM | [6] 23.9 µM
inactive: [2] | [9] | [10] | [8] | [5]

C=C(C)C(=O)OCC(O)COc1ccc(C(C)(C)c2ccc(OCC(O)COC(=O)C(=C)C)cc2)cc1 (stereo not given)
active: [3] 61.1 µM | [4] 30.6 µM
inactive: [1] | [10] | [8] | [5]

CCCCCOC(=O)CCCC
inactive: [1] | [2] | [4] | [5]

Oc1c(Cl)cc(Cl)c2cccnc12
active: [4] 26.6 µM
inactive: [1] | [2] | [10] | [8] | [5]

CC(=O)SC[C@@H](Cc1ccccc1)C(=O)NCC(=O)OCc1ccccc1
inactive: [1] | [2] | [4]

N=C1C=CC(=C(c2ccc(N)cc2)c2ccc(N)cc2)C=C1
active: [1] 20 µM | [2] 34.4 µM | [7] 3.44 µM
inactive: [10] | [8] | [6]

Oc1cc2ccccc2c2ccccc12
active: [1] 79.6 µM | [2] 17.2 µM | [4] 7.7 µM | [6] 7.76 µM

O=c1cc(-c2ccc(O)cc2)oc2cc(O)cc(O)c12
active: [1] 10.2 µM and 7.96 µM | [2] 55.2 µM | [10] 24.7 µM and 61.1 µM
inactive: [9] | [5]

O=C1C=CC(=O)N1c1ccc(Cc2ccc(N3C(=O)C=CC3=O)cc2)cc1
inactive: [10]
active: [1] 15.9 µM | [2] 54.5 µM | [9] 27.3 µM | [6] 11 µM

CCCCCCCCCCCC(=O)NCCCN(C)C
inactive: [1] | [10]
active: [2] 61.1 µM | [4] 61.1 µM

O=C(OCC1CO1)C1CCCCC1C(=O)OCC1CO1 (stereo not given)
inactive: [1] | [2] | [9] | [10] | [8] | [5] | [6]

Cc1cc(O)c(C(C)(C)C)cc1C(C)(C)C
active: [2] 61.1 µM | [6] 43.6 µM
inactive: [1] | [10] | [8]
